These results are taken from PubChem BioAssay AID2284357 (EPA ToxCast).

Each structure is given as a SMILES string. Results filed as inconclusive are left out. Active and inactive are the calls of the source. The calls were made as follows: active = hit-call score of the fitted dose curve at least 0.9, where 1 is the maximum; inconclusive = response in the unintended direction; inactive = score below 0.9.

This assay deals with zebrafish Androgen Receptor (AR), gene 100005148. The experiment in a line: ATG_zfAR_EcoTox2: Attagene TRANS-FACTORIAL EcoTox-2 HepG2 Assay for zebrafish Androgen Receptor (AR). On the procedure: ATG_EcoTox2 is a cell-based, multiplexed assay created by modifying the existing Attagene TRANS-FACTORIAL system to include a panel of nuclear receptors from some or all the following species: human (Homo sapiens), african clawed frog (Xenopus laevis), rainbow trout (Oncorhynchus mykiss), japanese medaka (Oryzias latipes), and zebrafish (Danio rerio). The ECOTOX2-FACTORIAL format uses HepG2, a human liver cell line, with measurements taken at 24 hours after chemical dosing in a 24-well plate. ATG_zfAR_EcoTox2 is one of 29 assay components calculated in the ATG_EcoTox2 assay. It is designed to make measurements of mRNA induction, a form of inducible reporter, as detected with fluorescence intensity signals by Reverse transcription polymerase chain reaction (RT-PCR) and Capillary electrophoresis technology.The assay endpoint ATG_zfAR_EcoTox2 was analyzed in the positive analysis fitting direction relative to DMSO as the negative control and baseline of activity. Using a type of inducible reporter, measures of mRNA for gain-of-signal activity can be used to understand the reporter gene at the transcription factor-level as they relate to the gene AR. Furthermore, this assay endpoint can be referred to as a primary readout, because this assay has produced multiple assay endpoints where this one serves a reporter gene function. To generalize the intended target to other relatable targets, this assay endpoint is annotated to the nuclear receptor intended target family, where the subfamily is steroidal.
Human liver HepG2 cells are transiently transfected with multiple reporter transcription units (MRTUs) in 6-well plates using FuGene 6 reagent (Roche; 3 ml FuGene/1 mg DNA). The MRTU constructs are regulated by a cis-regulating element (promoter). Each RTU expresses a GAL4-UAS that regulates the transcription of a nearby target reporter gene sequence. A major difference between the CIS and TRANS system is that in CIS activities of endogenous TFs are measured, whereas the TRANS assay evaluates changes in activities of exogenous, chimeric NR-Gal4 proteins. […] At the end of 24 hour incubation, total RNA was isolated using TriZol reagent (Invitrogen). The isolated RNA is then reverse-transcribed using oligo(dT) primer and Mo-MLV reverse transcriptase (Invitrogen) with DNAse I (Ambion) treatment for 30 min. The one-tenth of the produced cDNA was amplified by PCR using Taq DNA polymerase (Invitrogen) and two reporter sequence-specific primers. […] The fragments were purified using Qiaquick PCR columns (Qiagen), analyzed on an ABI 3130xL genetic analyzer (Applied Biosystems) with peak positions identified by using a set of X-rhodamine (ROX)-labeled MapMarker1000 molecular weight standards (BioVentures). […]
Take `CCCCOCN(C(=O)CCl)c1c(CC)cccc1CC`: the molecule was classed as inactive.

For `O=P(Oc1ccccc1)(Oc1ccccc1)Oc1ccccc1`, the result was inactive.

Take `O=S(=O)(O)C(F)(F)C(F)(F)C(F)(F)C(F)(F)C(F)(F)C(F)(F)F`: the call was inactive.

Take `O=C(O)C(F)(F)C(F)(F)C(F)(F)C(F)(F)C(F)(F)C(F)(F)C(F)(F)F`: the result was inactive.
